Compounds without any hit were thinned out: in the full panel of roughly 83,000, 20% have a hit.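 Values shown are percent growth following 48 h exposure of cells in 96-well plates to a single concentration of compound; below 10 was considered active.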 Unmarked numbers belong to inactive results.

The subject of the test is SK-OV-3 ovarian. The test can be described thus: NCI-60 one-dose screen, 48 h (100 = growth as untreated, 0 = no growth, -100 = all killed). Conditions: 10 µM unless noted.
Regarding `O=C(CCCCCCSc1nc(-c2ccc(Cl)cc2)cc(-c2ccc(Cl)cc2)n1)NO`, the growth was 17.4%.
Then `O=C1CC(C(F)(F)F)Cc2nc3ccc(Br)cc3cc21` (configuration not stated), with 85.7%.
Turning to `COc1ccc(C2NC(=O)C(C#N)c3c2sc2c(F)cccc32)cc1` (configuration not stated), the growth is 63.2%.
Consider `CCCCCn1sc(=O)n(Cc2ccc(CNC(=O)OCc3ccc4cccc(O)c4n3)cc2)c1=O`, for which the growth was 41.7%.
Next, `O=[N+]([O-])c1cccc(N=NNc2cccc([N+](=O)[O-])c2)c1`: 104%; `CCN(CC)CCCOc1ccc2c(c1)O/C(=C\c1cccc(OC)c1)C2=O`: 115%; `O=C(OCc1ccc2c(Cl)cc(Cl)c(O)c2n1)N1CCNCC1`: 40.9%.
Turning to `C=CCCCCOc1ccccc1-c1cnc(OCCCCC=C)n1C`, the growth is 75%.
As for `CSc1nc(=S)c2nc(SC)n(-c3ccccc3)c2[nH]1`, the growth was 96.4%.
In the case of `CC1Cc2c(Cl)ncnc2N(C)c2ccc(O)cc21` (configuration not stated), the growth was 31.7%.
As for `Nc1nc(Nc2ccccc2)c2ncn(Cc3ccc4c(c3)OCO4)c2n1`, the growth is 51.2%.
Then `COc1ccc(-c2cc(-c3ccc(Cl)cc3)nc(SCCCCCCC(=O)NO)n2)cc1`, with 20.1%; and `COc1ccc(C(=O)CSc2nccc(Nc3ccc(C(=O)O)cc3)n2)cc1`, with 99.1%; and `CC1(C)OC2[C@@H](CNC(=O)NC(=O)NC(=O)CI)O[C@@H](n3cnc4c(NC(=O)Nc5ccccc5)ncnc43)[C@H]2O1` (some centres not stated), with 105%.
With `Cn1cc(-c2noc(-c3cn(C)c4ncc(F)cc34)n2)c2cc(Cl)ccc21`, the growth was 87.8%.
Next, `COCCCNc1nc(NC(=O)c2cc(Br)cc(C(F)(F)F)c2)cc(-c2cccnc2)n1`: 92.2%; `O=C(NCCCNC(=O)OCc1ccc2cccc(O)c2n1)OCc1ccc2cccc(O)c2n1`: 76.6%; `COc1cccc(-c2[nH]c(=S)ncc2C(=O)c2ccccc2)c1`: 107%.
Next, `CCN(CCO)CCC(=O)c1ccc([N+](=O)[O-])cc1`: 107%.
Regarding `Cc1ccc(N)c(O)c1`, the growth was 112%.
For `CC(C)C1=NOC(=O)C1=Cc1cn(-c2ccccc2)nc1-c1ccc(Br)cc1`, the growth is 99.9%.
Next, `Cc1cc[n+](CCCCCCCCCC[n+]2ccc(C)cc2)cc1`: 97.8%; `C[C@@H](NC(=O)[C@@H](CC(=O)N1CCC(N2CCCCC2)CC1)N1C(=O)[C@@H](N2C(=O)OC[C@@H]2c2ccccc2)[C@H]1/C=C/c1cccc(Cl)c1)c1ccccc1`: 86.7%; `C/C=C/C1OC23CCCCC2C(C#N)(C(=N)O3)C1(C#N)C#N` (configuration not stated): 103%.
Regarding `CCCOc1ccc(-c2nc(-c3ccc(N)cc3)cs2)cc1`, the growth was 105%.
Next, `Cc1ccccc1OC(=O)c1cccc(Cl)c1`: 137%.
Next, `CC(C)c1ccc(C(=O)Nc2nc3ccc(O)cc3s2)cc1`: 89.2%; `COc1cc(-c2nc(SCCC(C)C)nc(Nc3ccc(S(N)(=O)=O)cc3)c2C#N)cc(OC)c1OC`: 76.5%.
As for `O=C(CSc1nc2ccc([N+](=O)[O-])cc2[nH]1)Nc1cccc(Cl)c1`, the growth was 29.4%.
Next, `COc1ccc2nc3cc(Cl)ccc3c(Nc3ccc(O)cc3)c2c1`: 93.3%; `O=C(OCc1ccc2c(Cl)cc(Cl)c(O)c2n1)N1CCN(C(=O)c2cc3cc(F)ccc3[nH]2)CC1`: 19.3%.
Regarding `COc1ccc(C(C(=O)O)c2ccc(OC)cc2)cc1`, the growth was 116%.
Next, `O=C1COCCN1c1ccc(NCc2cn(Cc3ccc(F)cc3)c3ccccc23)cc1`: 20.3%.
Then `O=C(Nc1cc(-c2cccnc2)nc(NCCCN2CCOCC2)n1)c1cc(Br)cc(C(F)(F)F)c1`, with 92.3%.
Next, `CS(=O)(=O)c1cccnn1`: 116%; `C[C@]12CCc3c(ccc4cc(O)ccc34)[C@@H]1CC[C@H]2O`: 121%; `CN(Cc1cccc(C(F)(F)F)c1)C(=O)[C@@H](CC(=O)N1CCC(N2CCCCC2)CC1)N1C(=O)[C@@H](N2C(=O)OC[C@@H]2c2ccccc2)[C@H]1/C=C/c1ccccc1`: 86.2%.

The values are drawn from PubChem BioAssay (NCI).
